Assay results taken from PubChem BioAssay AID1159580 (chemical genetic matrix, 2015).
Among all 5,500 compounds or so, about 2,000 (36%) were called active. Inconclusive results (about 18%) are left out. Rule as the data show it: active = normalized growth mostly below about 0.91 (no sharp cut-off); inconclusive = no clear call, values can overlap the other calls; inactive = mostly above about 0.92. Some of the results follow.

Experiment: chemical genetic growth profiling, strain panel (AID 1159580);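 also: tested at 20 µM; growth read once vehicle control cultures reached saturation at 30 °C; 1 = growth at the plate median or of vehicle wells; lower values mean less growth of the strain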
Details: S. cerevisiae deletion strains, growth OD

Measured: normalized growth

COC(=O)C1=C(C)NC(C)=C([N+](=O)[O-])C1c1ccccc1C(F)(F)F (stereo not given)
inactive: locus YAL040C, strain CLN3, stronger effect = lower value 0.982 | locus YCL061C, strain MRC1 (second series), stronger effect = lower value 1 | locus YER002W, strain NOP16, stronger effect = lower value 0.991 | locus YGR078C, strain PAC10, stronger effect = lower value 0.94 | locus YNL175C, strain NOP13, stronger effect = lower value 0.976 | locus YNL197C, strain WHI3, stronger effect = lower value 1.04 | locus YNL224C, strain SQS1, stronger effect = lower value 0.987 | locus YNL322C, strain KRE1, stronger effect = lower value 1.01 | locus YOR083W, strain WHI5 (second series), stronger effect = lower value 1 | locus YPL055C, strain LGE1, stronger effect = lower value 1.01
